Reference: publication PMC4336329 (PLoS ONE, 2015)
Out of some 310,000 compounds screened, about 14,000 (4.5%) showed an effect of 50% or more. Effects have a minus sign here. What follows is part of a selection rich in strong results, with near analogues and random picks from the rest.

molecular target: human ether-à-go-go-related gene (hERG) potassium channel (human, UniProt Q12809); assay: primary screen, population patch clamp on CHO cells stably expressing hERG; higher = less effect of the substance
Sequence (Q12809 whole entry, looked up): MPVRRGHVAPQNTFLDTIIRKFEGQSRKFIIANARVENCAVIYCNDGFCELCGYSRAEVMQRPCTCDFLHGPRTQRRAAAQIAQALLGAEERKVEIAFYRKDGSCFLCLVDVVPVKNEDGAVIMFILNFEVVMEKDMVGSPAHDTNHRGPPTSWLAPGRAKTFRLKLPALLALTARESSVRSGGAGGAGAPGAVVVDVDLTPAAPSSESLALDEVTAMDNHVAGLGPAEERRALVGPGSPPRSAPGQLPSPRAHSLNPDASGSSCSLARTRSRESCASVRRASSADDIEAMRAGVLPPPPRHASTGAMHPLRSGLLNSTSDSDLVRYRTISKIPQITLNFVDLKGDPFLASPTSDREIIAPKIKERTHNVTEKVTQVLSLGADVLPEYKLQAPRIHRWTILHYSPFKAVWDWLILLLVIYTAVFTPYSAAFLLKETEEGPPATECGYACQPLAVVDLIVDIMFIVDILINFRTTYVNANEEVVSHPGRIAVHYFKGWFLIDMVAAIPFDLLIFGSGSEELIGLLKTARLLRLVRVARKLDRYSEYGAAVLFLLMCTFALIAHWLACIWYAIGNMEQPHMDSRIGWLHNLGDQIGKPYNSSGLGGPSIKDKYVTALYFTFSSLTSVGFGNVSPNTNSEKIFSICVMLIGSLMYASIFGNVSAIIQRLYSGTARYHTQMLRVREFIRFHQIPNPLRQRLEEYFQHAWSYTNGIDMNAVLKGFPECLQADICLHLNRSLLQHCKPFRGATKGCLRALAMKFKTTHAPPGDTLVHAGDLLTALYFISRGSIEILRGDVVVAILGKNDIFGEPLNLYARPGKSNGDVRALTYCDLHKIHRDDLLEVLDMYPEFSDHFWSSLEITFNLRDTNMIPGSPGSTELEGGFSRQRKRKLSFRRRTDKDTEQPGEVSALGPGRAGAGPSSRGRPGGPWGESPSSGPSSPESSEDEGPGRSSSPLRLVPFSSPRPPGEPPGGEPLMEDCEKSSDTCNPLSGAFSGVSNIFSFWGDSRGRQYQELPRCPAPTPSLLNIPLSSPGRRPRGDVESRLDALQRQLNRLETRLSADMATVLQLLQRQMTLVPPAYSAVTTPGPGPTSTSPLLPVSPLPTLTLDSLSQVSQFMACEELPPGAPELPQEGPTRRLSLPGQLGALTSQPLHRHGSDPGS
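Note: peak tail current of the secondary pulse compared with the same well before compound.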

| Structure (SMILES) | hERG current change (%, negative = inhibition) at 10uM [%] |
| --- | --- |
| CCN(CC)c1ccc(NC(=O)COC(=O)COc2ccccc2[N+](=O)[O-])cc1 | 3.42 |
| CS(=O)(=O)N1N=C(c2ccccc2)CC1c1ccc2c(c1)OCO2 (stereo not drawn) | 13.9 |
| Cc1cc(C)c2c(N)c(C(=O)c3cccc(Cl)c3)sc2n1 | 1.67 |
| CCOC(=O)c1ccc(-n2ccnc2)c(NC(=O)c2cccc(Br)c2)c1 | -42.1 |
| CCCC(=O)c1ccc(N2CCN(C(=O)c3ccccc3)CC2)c(F)c1 | -66.7 |
| CCN(CC)C(=O)/C(=C\c1ccc(Br)cc1)NC(=O)c1ccccc1OC | -27.3 |
| CC(=O)NC(=C(Cl)Cl)S(=O)(=O)c1ccccc1 | 23.9 |
| CCCCNc1c(-c2ccc(OC)c(SC3CCCCC3)c2)nc2cnccn12.O=C(O)C(F)(F)F | -14.4 |
| CC1CCN(CC(=O)N2CCCc3c2c(=O)oc2ccc(OCc4ccccc4)cc32)CC1 | -10.5 |
| COc1cccc(CN(C)C(=O)c2ccc(OCC(=O)Nc3cccc(C(F)(F)F)c3)c(OC)c2)c1 | -26.2 |
| CC(C)(C)C1c2[nH]c3ccccc3c2CCN1CCCn1cccn1 (stereo not drawn) | -19.5 |
| CC(C)c1ccc(NC(=O)C(c2ccc3c(c2)OCO3)N2CCN(C(=O)c3ccco3)CC2)cc1 (stereo not drawn) | -25 |
| COc1ccc(NC(=O)CCc2nnc3ccc(N4CCC(C)CC4)nn23)cc1 | -22.9 |
| COC(=O)[C@@]1(Cc2ccc(F)cc2)[C@H]2c3cc(C(=O)N(C)C)n(Cc4ccccc4)c3C[C@H]2CN1C(=O)c1ccccc1 | -13.3 |
| COc1ccccc1NC(=O)c1ccc2c(c1)C(=O)N(c1ccccc1OC)C2=O | 5.55 |
| CN(CC(=O)Nc1ccc(SC(F)F)cc1)C1CCCCC1 | -70 |
| CCOC(=O)C1(CCCc2ccccc2)CCN(Cc2ccn[nH]2)CC1 | -73 |
| COCCCN1C(=O)C(=O)/C(=C(/O)c2ccccc2)C1c1ccc(N(C)C)cc1 (stereo not drawn) | 12.8 |
| Cc1oc(-c2cccc(C(F)(F)F)c2)nc1CN1CCOCC1 | -3.32 |
| O=C(NCc1ccccc1)c1cc(S(=O)(=O)N2CCCCC2)ccc1N1CCOCC1 | -20.1 |
| O=C(N/N=C/c1c[nH]c2ccc(Br)cc12)C1CC1 | 4.6 |
| COc1ccccc1C(=O)Nc1ccnn1C1CCN(CCCc2ccccc2)CC1 | -78.3 |

| Structure (SMILES) | hERG current change (%, negative = inhibition) at 10uM [%] |
| --- | --- |
| CCNc1nc(NCC)nc(SCCOC(=O)Nc2ccccc2)n1 | -71 |
| CN(C)CCCNC(=O)c1ccc(Cl)c(S(=O)(=O)N(C)c2ccccc2)c1.Cl | -35 |
| CCOC(=O)c1ccc(NC(=O)CN2CCN(c3ccccc3)CC2)cc1 | 5.34 |
| CC(C)(C)c1ccc(C(=O)NCCC(=O)Nc2cc(Cl)ccc2N2CCOCC2)cc1 | -2.31 |
| Cn1c(NCCCN2CCOCC2)nc2c1c(=O)n(Cc1ccc(Cl)c(Cl)c1)c(=O)n2C | -46 |
| COc1ccccc1Nc1nc(N)nc(CN2CCN(Cc3ccc4c(c3)OCO4)CC2)n1 | -78.1 |
| CN1CCN(CCOc2ccc(Cc3ccccc3)cc2)CC1.Cl | -23.4 |
| O=C(COC(=O)c1ccc(F)cc1F)NCCC1=CCCCC1 | 10.6 |
| CC(C)=CCN1CCN(CCCn2cccn2)CC1CCO (stereo not drawn) | -11.8 |
| COc1ccc(S(=O)(=O)N2CCN(CCOc3ccc(Br)cc3)CC2)cc1OC | -12.8 |
| Cc1nnc2ccc(-c3cccc(C(F)(F)F)c3)nn12 | -9.04 |
| CCCC(=O)N1CCN(c2nc3ccc(Cl)cc3s2)CC1 | -70.2 |
| CC(C)NC(=O)C1CCN(C2CCN(Cc3nc(C(C)C)cs3)CC2)CC1 | -49.5 |
| CC(=NCc1ccco1)c1c(C)[nH]n(-c2nc3ccccc3s2)c1=O | 3.78 |
| COc1ccc(C(CNC(=O)COc2ccccc2C)N2CCCCC2)cc1 (stereo not drawn) | -20.7 |
| O=[N+]([O-])c1ccc(CSc2nnc(Cc3ccccc3)n2-c2ccc(F)cc2)cc1 | -48.7 |
| Cc1cc(C)cc(N(CC(=O)Nc2ccc(C(F)(F)F)cc2)S(=O)(=O)c2c(C)[nH]c(=O)[nH]c2=O)c1 | -88 |
| Cc1ccc(CN=c2c([N+](=O)[O-])nn(-c3cccc(C)c3)n2O)cc1 | -32.7 |
| O=C(c1ccccc1)N1CCN(C(=O)c2ccccc2)CC1 | 1.49 |
| CC(=O)Oc1cc2c(cc1Cl)C(c1cccs1)CC1(CC(C)(C)NC(=S)N1)O2 (stereo not drawn) | 9.77 |
| CCCCc1nc2cc(C(=O)NCc3ccccn3)ccc2o1 | 2.61 |
| CCOC(=O)C1=C(CN2CCC(C)CC2)NC(=O)NC1c1ccc(Cl)cc1 (stereo not drawn) | -37.6 |

| Structure (SMILES) | hERG current change (%, negative = inhibition) at 10uM [%] |
| --- | --- |
| c1cncc(CNc2ncnc3ccc(-c4ccoc4)cc23)c1 | -71.4 |
| O=C(Cn1nc(Cc2cccnc2)c2ccccc2c1=O)NCC1CCCO1 (stereo not drawn) | 9.7 |
| CCOc1ccc(NC(=O)CSc2nc3ccccc3c(=O)n2Cc2cccs2)cc1 | 13.6 |
| COc1ccc(S(=O)(=O)Cc2ccc(C(=O)NC3CC3)o2)cc1 | -2.21 |
| COCCn1c(SCC(=O)NC2CCCCC2)nc2c(c1=O)SCC2 | -11.2 |
| COCCC(=O)N1CCCC(C(=O)c2ccc3c4c(cccc24)CC3)C1 (stereo not drawn) | -17.8 |
| O=C(c1cc2ccccc2oc1=O)N1CCN(CCc2ccccc2)CC1 | -71.8 |
| O=C(COc1ccc(Cl)cc1)Nc1ccc(CN2CCOCC2)cc1 | -39.6 |
| COC(=O)[C@H]1[C@H]2C[C@H]3c4[nH]c5ccccc5c4CCN3C[C@@H]2CC[C@@H]1O | -12.5 |
| Cc1ccc(SCC(=O)NC(C)(C)C)cc1 | -8.22 |
| COc1cc(CNC2CCCC2)c(Br)cc1OC1CCCC1.Cl | -45.9 |
| COc1cccc(-n2c(O)c(C=NCc3ccccn3)c3ccccc3c2=O)c1 | -26.2 |
| O=C(Nc1cc(S(=O)(=O)N2CCOCC2)ccc1OCC(F)(F)F)C1=COCCO1 | -42.8 |
| CCN(CC)CCNC(=O)c1c(C)oc2cc(Br)c(OC)cc12 | -32.1 |
| O=C(Cn1ccccc1=O)Nc1ccc(Cl)c(S(=O)(=O)N2CCCCC2)c1 | -79.4 |
| CC1CCN(Cc2nc(-c3ccc(Cl)cc3)no2)CC1 | 8.57 |
| O=C(O)CCn1c(-c2ccccc2)cc2c1CCCC2=O | 14.1 |
| O=C1CCN(Cc2ccc(O)cc2)CCN1[C@H](CO)Cc1ccccc1 | 2.51 |
| COC(=O)c1[nH]c2ccccc2c1NC(=O)CN1CCC(C(N)=O)(N2CCCCC2)CC1 | -35.1 |
| O=C(NCc1ccc(Cl)cc1)C1CCN(S(=O)(=O)c2cc([N+](=O)[O-])ccc2Cl)CC1 | -59 |
| CCOC(=O)c1ccccc1NC(=O)c1cccc2c1C(=O)N(C1CCN(C(=O)OCC)CC1)C2 | -30.4 |
| CCCC1=NN(c2ccc([N+](=O)[O-])cc2)C(=O)/C1=C\N(C)C | -7.95 |

| Structure (SMILES) | hERG current change (%, negative = inhibition) at 10uM [%] |
| --- | --- |
| Cc1cc(NC(=O)c2ccc3nc(-c4ccccc4)c(-c4ccccc4)nc3c2)no1 | 6.59 |
| COc1cc(CN2CCC(CO)(Cc3cccc(C(F)(F)F)c3)CC2)ccc1F | -68.7 |
| Cc1ccc(-c2c[n+]3c(n2-c2ccccc2)SCC3)cc1.[Br-] | -35.8 |
| O=C(OCC(=O)N1CCOCC1)c1ccc(N2CCOCC2)c([N+](=O)[O-])c1 | 19.9 |
| Cc1cc(C(F)F)n2nc(C(=O)Nc3ccc(S(=O)(=O)NC45CC6CC(CC(C6)C4)C5)cc3)nc2n1 | -8.28 |
| CCCCOc1ccc(C(=O)NCC(=O)N2CC=C(c3ccccc3)CC2)cc1 | 16.8 |
| CCOc1cccc(CN2CCC(n3nccc3NC(=O)c3ccc4c(c3)OCO4)CC2)c1 | -43.2 |
| CCOC(=O)c1cnc2c(cnn2C)c1NCCC(O)C(F)(F)F (stereo not drawn) | 0.469 |
| C/C(=N\NC(=O)CSc1nc(C)cc(C)n1)c1ccc([N+](=O)[O-])cc1 | -10.8 |
| OCC1(Cc2cccc(Cl)c2)CCCN(Cc2ccc(F)c(F)c2)C1 (stereo not drawn) | -51.2 |
| Cc1ccn2cc(CNC(=O)c3ccc(Br)o3)nc2c1 | -38.6 |
| Cc1nn(Cc2ccccc2)c(C)c1C(=O)OCC(=O)c1cc(C)n(CC(F)(F)F)c1C | -2.57 |
| CN(C)c1ccc(/C=N/NC(=O)c2ccc(-n3cnnn3)cc2)cc1 | 10.8 |
| CC(C(=O)c1ccc(-c2ccccc2)cc1)[n+]1ccccc1.[Br-] (stereo not drawn) | 2.72 |
| O=C(COc1ccccc1)OCc1cc(-c2ccco2)on1 | 5.99 |
| Cc1ccc(C)c(CN2CCC(n3nccc3NC(=O)CCCc3ccccc3)CC2)c1 | -54.8 |
| C=CCN(C(=O)CSc1nc2c(sc3ccccc32)c(=O)n1CCN(CC)CC)c1ccccc1 | -77.4 |
| O=c1[nH]nc(CNc2ccc(C(F)(F)F)cc2)c2ccccc12 | 1.92 |
| CN1CCN(c2ccc(S(=O)(=O)N3CCCCC3)cc2NC(=O)c2ccc(F)cc2F)CC1 | -68.4 |
| CC(C)CCn1c(SCC(N)=O)nc2c1c(=O)n(C)c(=O)n2C | 6.57 |
| Cc1cccc(C(=O)O/N=C(\N)Cc2ccc([N+](=O)[O-])cc2)c1 | -64.3 |
